Values joined by “and” are separate entries in the source; they are usually repeats but may differ in a detail not shown here. Equal values may be shown once. For some assays here: Potency and affinity values are given separately. Some structures have more than one record in an assay (separate samples or runs), and their calls can disagree. Active and inactive are the calls of the source. Unless noted, no stated cut-off is given here; in the data, active means parasite load remaining mostly below about 12% (no sharp cut-off); inactive means mostly above about 10%. Bridge positions count the residues as written; N and C are the ends. Square brackets hold non-standard residues; d marks the D form. Peptide text beside a SMILES is read from it. * marks the point of attachment. ξ: configuration not given here. ξDab(CH2SO3H) = NC(CCNCS(=O)(=O)O)C(=O)O; Heptanoyl(6-Me) = CC(C)CCCCC(=O)*; Dab = NCC[CH](N)C(=O)O
Tests used:
[1] = polyglutamine-triggered caspase-3 activation inhibitors, cell-based (AID 1583); settings: polyglutamine-induced caspase-3 activation, cell assay; stronger effect = higher value;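 tested at 10 µM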
[2] = suppressors of polyQ aggregation in yeast, 75Q-TubU reporter (AID 1593); settings: Yeast 75Q polyglutamine aggregation reporter
[3] = rescue of polyQ-huntingtin neuronal dysfunction in worms, whole organism, C. elegans mechanosensory neurons, N-terminal huntingtin (AID 1599); settings: touch response, stronger effect = higher value
[4] = inhibitors of mitochondrial cytochrome c release, biochemical, purified mitochondria (AID 1603); settings: stronger effect = lower value;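 further: mouse liver mitochondria challenged with calcium chloride; signal normalized to the plate average as 100%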
[5] = inhibitors of polyQ protein aggregation (AID 1604); settings: polyglutamine-induced protein aggregation inhibition assay; stronger effect = higher value; tested at 2.5 µM
[6] = enhancers of glutamate uptake in motor neurons, MN-1 cell line (AID 1612); settings: MN-1 motor neuron cells, stronger effect = higher value;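 further: tested at 1 µM final; 0% = mean of DMSO vehicle wells on each plate; positive means more glutamate uptake than control and negative means less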
[7] = suppressors of polyglutamine aggregation in yeast, 75Q-TubH (AID 1616); settings: S. cerevisiae 75Q-TubH polyglutamine aggregation suppression; stronger effect = higher value
[8] = liver-stage malaria parasite growth inhibition, primary screen, cell-based, HepG2, luciferase luminescence, HepG2 viability (AID 624349);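 further: 100% = mean of DMSO negative control wells on the same plate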; settings: P. berghei liver stage in HepG2, luciferase luminescence, concentration not given here; parasite load remaining: stronger effect = lower value; viability: measured here: HepG2 viability without parasites
[9] = differential killing of epithelial or mesenchymal cells, primary screen, imaging, PC-3E GFP, TEM4-18 mCherry, co-culture (AID 1345086;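 active means compounds killing one labelled cell type while sparing the other, by normalised counts and ratio limits, not self-fluorescent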;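 on all read-outs here: cells exposed to compound for 72 h before imaging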;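 on red/green cell ratio (normalised): normalised mesenchymal count divided by normalised epithelial count so high means epithelial killing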); settings: imaging cell counts, at 1 µM; for red/green cell ratio (normalised): actives lie on both sides, counts scaled to control wells, 1 = unselective
[10] = sensitizers of A549 cells to miR-34 induction, primary screen, imaging, A549 dox-inducible miR-34, nuclei and caspase counts (AID 1347080;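 active means compounds whose cell count with miR-34 switched on is under 0.7 times the count with it off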); settings: A549 miR-34 inducible, Hoechst nuclei count, 48 h
[11] = reducers of polyQ inclusions in PC12 cells, cell-based, NGF-treated PC12, GFPQ80 (AID 1614); settings: PC12 NGF-treated GFP-polyQ80 inclusion reduction;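 further: lower means fewer inclusions and 0 means no inclusions at all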
[12] = measured here: epithelial PC-3E GFP cell survival
[13] = measured here: mesenchymal TEM4-18 mCherry cell survival
[14] = stronger effect = lower value, cell number ratio, induced over uninduced
[15] = measured here: relative caspase fold change +Dox/-Dox
[16] = measured here: total cells with miR-34 induction, stronger effect = lower value
[17] = measured here: total cells without miR-34 induction

| SMILES | inhibition [1] [%] | score [2] | rescue above control [3] | cytochrome c release ratio [4] | inhibition of aggregation [5] [%] | glutamate uptake change [6] [%] | aggregation suppression score [7] | parasite load remaining [8] | viability [8] | red/green cell ratio (normalised) [9] | normalised cell number [9, 12] | normalised cell number [9, 13] | fold change [10, 14] | fold change [10, 15] | cell count [10, 16] | cell count [10, 17] | inclusion score [11] |
| --- | --- | --- | --- | --- | --- | --- | --- | --- | --- | --- | --- | --- | --- | --- | --- | --- | --- |
| C=C[C@H]1CN2CC[C@H]1C[C@@H]2[C@H](O)c1ccnc2ccc(OC)cc12 | -2.2 | 1.5 | -7.29 | 0.97 | 9.09 | 13.1 | 1.58 | 68.2% (inactive) and 15.1% (active) | 72.3% and 81.3% | 1.16 (inactive) | 1.05 | 1.21 | 0.948 (inactive) | 2.86 | 10900 | 11500 |  |
| CCC(C)C1NC(=O)C(CCNCS(=O)(=O)O)NC(=O)C(NC(=O)C(CCNCS(=O)(=O)O)NC(=O)C(NC(=O)C(CCNCS(=O)(=O)O)NC(=O)CCCCC(C)C)C(C)O)CCNC(=O)C(C(C)O)NC(=O)C(CCNCS(=O)(=O)O)NC(=O)C(CCNCS(=O)(=O)O)NC(=O)C(C(C)CC)NC1=O (stereo not drawn) ({Heptanoyl(6-Me)}-[ξDab(CH2SO3H)]T[ξDab(CH2SO3H)][Dab][ξDab(CH2SO3H)]II[ξDab(CH2SO3H)][ξDab(CH2SO3H)]T; lactam 4-C; configuration not given here) | 16.7 | 0.3 | 0 | 1.4 | 59.3 | -9.16 | 0.253 | 124% (inactive) and 57.4% (inactive) | 68.9% and 92.3% | 1.41 (inactive) | 1.02 | 1.44 | 0.942 (inactive) | 0.679 | 11200 | 11900 |  |
| CCCCC(=O)O[C@H]1CCC2C3CCc4cc(O)ccc4C3CC[C@@]21C (stereo partly drawn) | 15.8 | -2.02 | 17.4 | 1.02 | 26.4 | 19.7 | 0.271 | 83% (inactive) and 44.1% (inactive) | 74.5% and 87.8% | 0.95 (inactive) | 0.89 | 0.84 | 0.938 (inactive) | 1.71 | 10200 | 10900 |  |
| NC[C@@H]1O[C@H](O[C@@H]2[C@@H](CO)OC(O[C@@H]3[C@@H](O)[C@H](N)C[C@H](N)[C@H]3OC3O[C@H](CN)[C@@H](O)[C@H](O)[C@H]3N)[C@@H]2O)[C@H](N)[C@@H](O)[C@@H]1O (stereo partly drawn) | -14.5 | 0.97 | 4.93 | 0.82 | 43.7 | -6.09 | 1.49 | 59.3% (inactive) | 91.2% | 0.97 (inactive) | 1.02 | 0.98 | 0.934 (inactive) | 0.542 | 12000 | 12900 | 2 |
| C[C@H](CCC(=O)O)[C@H]1CCC2C3C(CC[C@@]21C)[C@@]1(C)CC[C@@H](O)C[C@H]1C[C@H]3O (stereo partly drawn) | 13.5 | -0.55 | -0.69 | 0.92 | 21.1 | -19.3 | 0.165 | 96.5% (inactive) and 33.9% (inactive) | 70.7% and 87% | 1.27 (inactive) | 0.99 | 1.25 | 0.893 (inactive) | 3.03 | 10800 | 12100 |  |
| Nc1ncnc2c1ncn2C1O[C@H](COP(=O)(O)O)[C@@H](O)[C@H]1O (stereo partly drawn) | 5.37 | 1.5 | 1.04 | 0.86 | 92.6 | -13.1 | 1.2 | 124% (inactive) and 48.3% (inactive) | 75.9% and 108% | 0.96 (inactive) | 1.18 | 1.13 | 0.861 (inactive) | 1.84 | 11700 | 13600 | 2 |

From PubChem BioAssay
